From PubChem BioAssay (NCATS) come the findings set out here.

Test [1] is described as follows: qHTS drug screen for cell cycle checkpoint inhibitors in PARPi-resistant BRCA-mutant ovarian cancer cell lines. (AID 1963452; calls by dose curve). To be noted: PEO1/OlaR viability, CellTiter-Glo luminescence, 96 h, stronger effect = lower value. An outline of the steps: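 PEO1, PEO4 and PEO1/OlaR ovarian cancer cells, 600 per well, exposed 96 h at 37C to a dilution series. Viability read by CellTiter-Glo luminescence, normalized to DMSO and empty wells; activity summarized as Z-AUC.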
On the technique in general: qHTS replaces the single test concentration by a dilution series.

The next test relates to HaCat. As to the kind of experiment: Cytotoxic Profiling of Annotated Libraries Using Quantitative High-Throughput Screening (AID 1296008). Also: nearly all actives have a fitted effect of over 60% in size. Also: potency is read from the fitted curve at half-maximal effect. As to max response: % is scaled to controls: 0 for no effect and ±100 for the full control effect. To be noted: Five cell lines viability, CellTiter-Glo ATP luminescence, 48-72 h; max response: stronger effect = lower value. Put shortly: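 Cytotoxicity was measured as CellTiter-Glo ATP luminescence, read after 10 min at room temperature. Compound treatment of the cells lasted 48 or 72 hr at 37 degrees Celsius in a qHTS format.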
On the technique in general: ATP-based viability assays read luminescence as a measure of living cells.

A short description of test [2]: qHTS assay to identify inhibitors of the type 1 interferon - major histocompatibility complex class I in skeletal muscle: Counter screen cell viability and HiBit confirmation (AID 1347412). Also: % is scaled to controls: 0 for no effect and ±100 for the full control effect; nearly all actives have a fitted effect of over 60% in size. To be noted: iHSKM muscle cells + IFN-b, HiBiT or CellTiter-Glo, 24 h, at 45.9 µM (top of the series). Put shortly: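 HLA-B*08:01–HiBiT knock-in immortalized human myoblasts (C25cl48) stimulated with 4.0 ng/ml human IFN-beta and dosed with compound in a 12-point 1:3 titration (top final 46 uM). After 24 hrs at 37 C, HiBiT lytic luminescence or CellTiter Glo ATP read out.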

Test [3] has as its system Zika virus NS2B-NS3 protease (unlinked complex). As to the kind of experiment: Primary screen GU Rhodamine qHTS for Zika virus inhibitors: Unlinked NS2B-NS3 protease assay (AID 1347159). Also: % is scaled to controls: 0 for no effect and ±100 for the full control effect; nearly all actives have a fitted effect of over 60% in size. An outline of the steps:
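Percent inhibition came from the 15-min rise in Rhodamine110 fluorescence (1.5 microM substrate, ~15% conversion), normalized to no-inhibitor and no-enzyme wells and Hill-fitted. Unlinked protease, 25 nM, pH 8.0 Tris buffer; compounds up to 114 microM, 15-min preincubation.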

A further test relates to CAOV3. As to the kind of experiment: Primary qHTS to identify gynecologic anti-cancer compounds using libraries of approved drugs and bioactive compounds (AID 1345084). Also: nearly all actives have a fitted effect of over 55% in size. Also: potency is read from the fitted curve at half-maximal effect. To be noted: Gynecologic cancer cell panel viability, ATPlite luminescence, 48 h; series mostly up to 57.5 µM. Put shortly: (§1)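 Five-concentration response, 48 h; readout is ATP-driven luciferase luminescence.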

Test [4] can be described thus: P-glycoprotein substrates identified in KB-8-5-11 adenocarcinoma cell line, qHTS therapeutic library screen (AID 1346987). Also: nearly all actives have a fitted effect of over 65% in size. Also: potency is read from the fitted curve at half-maximal effect. Put shortly:
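Human cervical adenocarcinoma KB-8-5-11 cells, selected in colchicine to over-express P-gp and assayed without it, were exposed for 72 h to titrated compounds. An ATP-based luminescent viability signal gave AC50.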

For test [5], the target named is Cytochrome P450 2C9 (Homo sapiens) (UniProt P11712). As to the kind of experiment: Cytochrome P450 family 2 subfamily C member 9 (CYP2C9) small molecule antagonists: luciferase biochemical (cell-free) qHTS assay (AID 1645842; active = well fitted curve in the direction sought with a large enough effect in the repeat runs; an effect the other way counts as inactive or inconclusive; also: potency is read from the fitted curve at half-maximal effect; nearly all actives have a fitted effect of over 55% in size). Put shortly:
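P450-Glo CYP2C9 system: proluciferin substrate with enzyme in mix containing 0.4% BSA, 10 min at room temperature, then NADPH regeneration solution added and incubated 1 h at 37C. Detection reagent stopped reaction; luminescence read after 20 min as RLU.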

In the next test the test system is SKOV3. As to the kind of experiment: Primary qHTS to identify gynecologic anti-cancer compounds using libraries of approved drugs and bioactive compounds (AID 1345084). Also: nearly all actives have a fitted effect of over 55% in size. Also: potency is read from the fitted curve at half-maximal effect. Conditions: Gynecologic cancer cell panel viability, ATPlite luminescence, 48 h; series mostly up to 57.5 µM. An outline of the steps: as §1
Test [6] in a line: qHTS to identify inhibitors of the type 1 interferon - major histocompatibility complex class I in skeletal muscle: primary screen against the NCATS Mechanism Interrogation Plate v5.0 (MIPE) Libary (AID 1347411).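 Also: plate controls were vehicle for no effect and reference inhibitor for full effect; nearly all actives have a fitted effect of over 65% in size.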 An outline of the steps: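 IFN-beta-driven (4 ng/ml) HLA-B-HiBit expression in CRISPR-tagged C25cl48 myoblasts; compounds 11-pt, 1:3, max 46 uM, 24 hr exposure; lytic NanoLuc complementation luminescence.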

Test [7] deals with Cytochrome P450 2D6 (Homo sapiens) (UniProt P10635). As to the kind of experiment: Cytochrome P450 family 2 subfamily D member 6 (CYP2D6) small molecule antagonists: luciferase biochemical (cell-free) qHTS assay (AID 1645840; active = well fitted curve in the direction sought with a large enough effect in the repeat runs; an effect the other way counts as inactive or inconclusive; also: potency is read from the fitted curve at half-maximal effect; nearly all actives have a fitted effect of over 55% in size). An outline of the steps:
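P450-Glo CYP2D6 system: proluciferin substrate converted by enzyme to luciferin, read by luminescence proportional to activity. Enzyme-substrate mix with compound 10 min at room temperature, then NADPH regeneration 1 h before detection reagent.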

Test [8] deals with Catechol O-methyltransferase (Homo sapiens) (UniProt P21964). As to the kind of experiment: Confirmatory Screen for Target Class Profiling of Small Molecule Inhibitors of Methyltransferases (AID 1745852; calls by dose curve; also: potency is read from the fitted curve at half-maximal effect). To be noted: MTase-Glo luminescence, SAH detection, recombinant enzyme; measured here: COMT max response; stronger effect = lower value.
For test [9], the target named is Guanidinoacetate N-methyltransferase (Homo sapiens) (UniProt Q14353). The test is described as above. To be noted: activity change, negative = inhibition: at 57.3 µM (top of the series) unless noted.
In test [10] the target is Nicotinamide N-methyltransferase (Homo sapiens) (UniProt P40261). The test is described as above. To be noted: MTase-Glo luminescence, SAH detection, recombinant enzyme; measured here: NNMT max response; stronger effect = lower value.
Test [11] has as its target Phenylethanolamine N-methyltransferase (Homo sapiens) (UniProt P11086). Described as above. Conditions: MTase-Glo luminescence, SAH detection, recombinant enzyme; measured here: PNMT max response; stronger effect = lower value.
Where [12] appears, read: measured here: PEO1 parental Z-AUC.

Results filed as inconclusive are left out. The source made the active and inactive calls. Unless noted, calls follow the shape of the dose curve; as a rule, active = well fitted curve in the direction sought with a large enough effect; inconclusive = small, poorly fitted or top-dose-only effect, or another doubt; inactive = no such curve, though single readings can be large; an effect the other way counts as inactive or inconclusive.

Chain of Cytochrome P450 2C9 (Homo sapiens) (P11712 whole entry, looked up): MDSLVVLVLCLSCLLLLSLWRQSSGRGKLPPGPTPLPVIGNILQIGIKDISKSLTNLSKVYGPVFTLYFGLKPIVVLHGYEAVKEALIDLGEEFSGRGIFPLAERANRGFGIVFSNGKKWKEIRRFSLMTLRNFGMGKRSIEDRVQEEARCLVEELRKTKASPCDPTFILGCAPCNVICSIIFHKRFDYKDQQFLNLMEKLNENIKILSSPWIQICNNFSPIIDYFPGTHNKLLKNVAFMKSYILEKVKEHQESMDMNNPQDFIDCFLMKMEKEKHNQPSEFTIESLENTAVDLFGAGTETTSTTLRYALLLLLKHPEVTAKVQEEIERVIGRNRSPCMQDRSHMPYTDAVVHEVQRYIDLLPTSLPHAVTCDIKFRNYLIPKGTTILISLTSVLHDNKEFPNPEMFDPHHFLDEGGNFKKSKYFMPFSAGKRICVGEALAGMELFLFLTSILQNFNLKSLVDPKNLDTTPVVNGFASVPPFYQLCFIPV
Chain of Cytochrome P450 2D6 (Homo sapiens) (P10635 whole entry, looked up): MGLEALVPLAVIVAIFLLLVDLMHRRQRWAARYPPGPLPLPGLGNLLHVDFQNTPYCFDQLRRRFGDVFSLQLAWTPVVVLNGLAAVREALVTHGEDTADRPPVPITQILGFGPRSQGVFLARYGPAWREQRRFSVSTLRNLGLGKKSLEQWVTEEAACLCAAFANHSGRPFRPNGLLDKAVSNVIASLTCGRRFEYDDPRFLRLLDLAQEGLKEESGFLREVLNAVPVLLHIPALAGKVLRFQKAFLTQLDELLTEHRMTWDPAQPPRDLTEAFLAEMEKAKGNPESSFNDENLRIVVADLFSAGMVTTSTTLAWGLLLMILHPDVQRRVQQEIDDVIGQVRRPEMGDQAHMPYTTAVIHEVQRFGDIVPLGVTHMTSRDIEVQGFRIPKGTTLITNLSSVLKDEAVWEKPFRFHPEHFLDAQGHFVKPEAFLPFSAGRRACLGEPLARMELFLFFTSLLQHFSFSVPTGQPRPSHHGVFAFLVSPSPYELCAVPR
Chain of Phenylethanolamine N-methyltransferase (Homo sapiens) (P11086 whole entry, looked up): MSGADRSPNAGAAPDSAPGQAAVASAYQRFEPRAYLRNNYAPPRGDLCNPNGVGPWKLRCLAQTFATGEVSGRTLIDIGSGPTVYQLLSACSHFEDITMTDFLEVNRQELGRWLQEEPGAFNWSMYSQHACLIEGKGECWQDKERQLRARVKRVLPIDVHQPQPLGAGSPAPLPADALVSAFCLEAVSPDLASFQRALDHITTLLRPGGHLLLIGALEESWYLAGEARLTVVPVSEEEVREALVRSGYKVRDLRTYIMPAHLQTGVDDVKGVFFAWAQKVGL
Chain of Catechol O-methyltransferase (Homo sapiens) (P21964 whole entry, looked up): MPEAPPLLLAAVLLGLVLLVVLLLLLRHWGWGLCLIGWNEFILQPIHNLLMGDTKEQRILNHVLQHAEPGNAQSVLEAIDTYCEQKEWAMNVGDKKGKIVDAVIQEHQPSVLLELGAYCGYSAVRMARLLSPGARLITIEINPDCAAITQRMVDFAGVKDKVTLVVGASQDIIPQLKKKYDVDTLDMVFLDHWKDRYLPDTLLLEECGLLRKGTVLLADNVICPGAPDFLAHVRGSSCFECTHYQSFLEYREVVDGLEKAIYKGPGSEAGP
Chain of Nicotinamide N-methyltransferase (Homo sapiens) (P40261 whole entry, looked up): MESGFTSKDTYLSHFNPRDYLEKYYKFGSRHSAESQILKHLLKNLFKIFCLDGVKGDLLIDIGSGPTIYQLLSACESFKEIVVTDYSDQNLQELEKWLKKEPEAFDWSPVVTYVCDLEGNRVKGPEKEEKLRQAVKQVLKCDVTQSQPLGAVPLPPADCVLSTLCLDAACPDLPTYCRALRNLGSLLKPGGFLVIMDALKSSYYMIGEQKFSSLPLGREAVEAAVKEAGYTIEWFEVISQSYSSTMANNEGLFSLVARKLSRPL

With `O=c1c(-n2ccnn2)c[nH]n1-c1cc(N2CCOCC2)ncn1`, the Z-AUC in test [1] is 1.14 (inactive); in test [1] (setting [12]) it was 0.854; in [1] (measured here: PEO4 Z-AUC), 1.55. Also, the Potency in the test on HaCat was 1.86 µM (active). The activity change, negative = inhibition in [2] (HiBiT) was -24.7% (inactive); in [2] (Viability) it was -14.1% (inactive).
For the compound `Oc1ccc(Nc2nc(-c3ccc(Cl)cc3)cs2)cc1`, the Potency entry (in test [3]; in the test with CAOV3) was “inactive” in each case. Further, the Z-AUC in test [1] was -0.146 (inactive); in test [1] (setting [12]), 0.0588; in test [1] (measured here: PEO4 Z-AUC), 0.0633. Besides, in the test with HaCat, the max response was -8.45% (inactive). For the same compound, the results for the activity change, negative = inhibition in [2] (HiBiT) and in test [2] (Viability) were -38.1% (inactive) and 7.19% (inactive), respectively.
Take `C=C(C)[C@@H]1CC[C@]2(C(=O)O)CC[C@]3(C)C(CCC4[C@@]5(C)C[C@@H](O)[C@H](O)C(C)(C)C5CC[C@]43C)C12` (stereo not given in full): the Potency result in test [4] was “inactive”. In the test with HaCat, the max response was -24.1% (inactive).
On to `O=S(=O)(c1cccc2ccccc12)n1ccc2ccc(N3CCN4CCCC4C3)cc21` (stereo not given), for which the Potency was 20.6 µM (active) in test [4] and 12 µM (active) in test [5]. Besides, the Potency entry (in [3]; with SKOV3) was “inactive” in each case. Further, in the test on HaCat, the max response was 4.67% (inactive).
Consider `COc1cccc(CNC(=O)Nc2nc(-c3ccncc3)cs2)c1`, for which the Potency in [5] is 0.239 µM (active). Moreover, the max response with HaCat is -7.04% (inactive). Further, the Potency entry with CAOV3 and in the test on SKOV3 was “inactive” in each case.
As to `CCN(CCCOc1ccc2c(Nc3cc(CC(=O)Nc4cccc(F)c4)[nH]n3)ncnc2c1)CCOP(=O)(O)O`, in [6], the Potency entry is “inactive”. Besides, the Z-AUC in test [1] is 1.19 (inactive); in test [1] (setting [12]), 0.684; in test [1] (measured here: PEO4 Z-AUC), 0.183. Moreover, the Potency in the test on HaCat was 2.06 µM (active); in the test on SKOV3 it was 15.8 µM (active).
On to `O=C(c1ccc(F)c(F)c1Nc1ccc(I)cc1F)N1CC(O)(C2CCCCN2)C1` (stereo not given), for which the Potency in test [4] is 18.4 µM (active); in the test on HaCat it was 23.1 µM (active); in the test on SKOV3 it was 20 µM (active). The Potency result in test [3] was “inactive”.
In the case of `CC(C)N(CCCNC(=O)Nc1ccc(C(C)(C)C)cc1)C[C@H]1O[C@@H](n2cc(Br)c3c(N)ncnc32)[C@H](O)[C@@H]1O`, the Potency result (in test [4]; in [3]; in the test with SKOV3) was “inactive” in each case. The Potency was 15.1 µM (active) in [7] and 21.5 µM (active) in [9]. Also, the activity in test [8] was -65.3%; in [10], -73.5%; in test [11] it was -94.2%. Further, the Z-AUC is 0.222 (inactive) in test [1], 0.00626 in test [1] (setting [12]) and -0.104 in test [1] (measured here: PEO4 Z-AUC). For the same compound, the max response in the test on HaCat is -3.75% (inactive).
As to `CC(=O)C1=C(O)C2c3c[nH]c4cccc(c34)CC2C(C)(C)N(C)C1=O` (stereo not given), in test [4], the Potency is 9.2 µM (active). The Potency entry (in [3]; in the test with SKOV3) was “inactive” throughout. Further, the max response in the test on HaCat was -23.8% (inactive).
`CN(CCCNC(=O)c1ccc2nc3c(c(Cl)c2c1)CCCC3)Cc1ccccc1`: the Potency in test [7] was 1.34 µM (active); in test [5] it was 15.1 µM (active). For the same compound, the max response with HaCat is 1.7% (inactive). Moreover, the Potency result in the test with SKOV3 is “inactive”.
